Data reported in ChEMBL document CHEMBL2218924, “A broad activity screen in support of a chemogenomic map for kinase signalling research and drug discovery” (Biochem J, 2013).

These molecules were tested against Serine/threonine-protein kinase tousled-like 2 (Homo sapiens) (UniProt Q86UE8). Settings: at 10 µM.
Sequence of Serine/threonine-protein kinase tousled-like 2 (Homo sapiens) (Q86UE8 whole entry, looked up): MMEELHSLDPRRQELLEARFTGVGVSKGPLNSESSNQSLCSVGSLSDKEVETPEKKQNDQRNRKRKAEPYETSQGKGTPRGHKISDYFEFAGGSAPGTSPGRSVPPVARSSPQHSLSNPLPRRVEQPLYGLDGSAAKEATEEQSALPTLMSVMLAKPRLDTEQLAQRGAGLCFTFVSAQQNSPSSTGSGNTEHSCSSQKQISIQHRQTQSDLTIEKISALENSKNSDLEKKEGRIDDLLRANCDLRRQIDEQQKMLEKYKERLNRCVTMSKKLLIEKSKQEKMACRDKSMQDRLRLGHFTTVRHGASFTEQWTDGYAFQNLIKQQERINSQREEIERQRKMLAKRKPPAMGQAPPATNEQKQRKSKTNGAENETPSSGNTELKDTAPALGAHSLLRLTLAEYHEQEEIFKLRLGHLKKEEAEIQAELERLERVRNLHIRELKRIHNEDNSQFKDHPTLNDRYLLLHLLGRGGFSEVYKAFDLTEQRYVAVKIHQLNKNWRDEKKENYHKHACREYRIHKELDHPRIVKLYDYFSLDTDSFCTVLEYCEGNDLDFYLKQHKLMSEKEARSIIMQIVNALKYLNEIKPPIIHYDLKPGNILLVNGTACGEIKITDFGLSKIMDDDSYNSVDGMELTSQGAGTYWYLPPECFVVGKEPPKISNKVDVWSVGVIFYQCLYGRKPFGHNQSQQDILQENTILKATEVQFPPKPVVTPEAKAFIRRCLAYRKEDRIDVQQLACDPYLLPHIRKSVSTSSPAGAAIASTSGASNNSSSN

**Q.** For `c1cc(-c2cnn3cc(-c4ccc(OCCN5CCCCC5)cc4)cnc23)ccn1`, which residual activity is on record?
**A.** 74%

**Q.** `O=[N+]([O-])/C=C/c1ccc2c(c1)OCO2` was tested. Which residual activity did it give?
**A.** 97%

**Q.** Which residual activity does the source give for `COc1ccc2c(c[n+](C)c3c4cc5c(cc4ccc23)OCO5)c1OC` here?
**A.** 92%

**Q.** `COc1cc(OC)c(/C=C2\C(=O)Nc3ccccc32)c(OC)c1` was tested. Which residual activity did it give?
**A.** 85%

**Q.** `CC(C)(C)c1cc(C=C(C#N)C#N)cc(Br)c1O` was tested. Which residual activity did it give?
**A.** 98%

**Q.** For `O=C1Nc2ccc3ncsc3c2/C1=C/c1c[nH]cn1`, which residual activity is on record?
**A.** 3%

**Q.** How did the residual activity turn out when `O=c1[nH]c2ccccc2n1C1CCN(Cc2ccc(-c3nc4cc5[nH]cnc5cc4nc3-c3ccccc3)cc2)CC1` was run?
**A.** 84%

**Q.** Which residual activity does the source give for `COc1ccc2c(c1)/C(=C/c1cnc[nH]1)C(=O)N2` here?
**A.** 11%

**Q.** `CCn1cnc2c(Nc3cccc(Cl)c3)nc(N[C@@H]3CCCC[C@@H]3N)nc21` was tested. Which residual activity did it give?
**A.** 4%

**Q.** With `N/C(=N\[N+](=O)[O-])N/N=C\c1ccc(-c2cccc([N+](=O)[O-])c2)o1` as the molecule, how does the residual activity read?
**A.** 90%

**Q.** For `CC(C)[C@H](CO)Nc1nc(Nc2cccc(Cl)c2)c2ncn(C(C)C)c2n1`, which residual activity is on record?
**A.** 81%

**Q.** Which residual activity does the source give for `COC(=O)[C@@]1(O)C[C@H]2O[C@]1(C)n1c3ccccc3c3c4c(c5c6ccccc6n2c5c31)C(=O)NC4` here?
**A.** 0%

**Q.** Which residual activity does the source give for `CCc1nc(-c2ccc(OC)cc2)[nH]c1-c1ccncc1` here?
**A.** 100%

**Q.** `COc1cc2ncnc(Nc3ccc(OCc4ccccc4)cc3)c2cc1OC` was tested. Which residual activity did it give?
**A.** 96%

**Q.** With `O=C1NC(=O)c2c1c1c3ccccc3n3c1c1c2c2ccccc2n1C1CCC3O1` as the molecule, how does the residual activity read?
**A.** 68%

**Q.** For `CN[C@@H]1C[C@H]2O[C@@](C)([C@@H]1OC)n1c3ccccc3c3c4c(c5c6ccccc6n2c5c31)C(=O)NC4`, which residual activity is on record?
**A.** 1%

**Q.** Which residual activity does the source give for `C[S+]([O-])c1ccc(-c2nc(-c3ccc(F)cc3)c(-c3ccncc3)[nH]2)cc1` (stereo unspecified) here?
**A.** 109%

What follows are molecules tested against T1, Testis-specific serine/threonine-protein kinase 1 (Homo sapiens) (UniProt Q9BXA7). Settings: at 1 µM.
T1 sequence (whole entry): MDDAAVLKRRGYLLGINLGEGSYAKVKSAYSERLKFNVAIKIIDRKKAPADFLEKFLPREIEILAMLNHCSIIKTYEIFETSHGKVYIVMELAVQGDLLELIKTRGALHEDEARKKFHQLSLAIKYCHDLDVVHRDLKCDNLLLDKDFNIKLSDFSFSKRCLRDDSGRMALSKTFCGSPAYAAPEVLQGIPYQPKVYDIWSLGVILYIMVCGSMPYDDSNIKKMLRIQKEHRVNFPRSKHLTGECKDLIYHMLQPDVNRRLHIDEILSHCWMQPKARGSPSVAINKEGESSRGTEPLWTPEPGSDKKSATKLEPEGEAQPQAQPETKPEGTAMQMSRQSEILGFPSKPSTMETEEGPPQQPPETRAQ

**Q.** With `c1cc(-c2cnn3cc(-c4ccc(OCCN5CCCCC5)cc4)cnc23)ccn1` as the molecule, how does the residual activity read?
**A.** 76%

**Q.** With `O=[N+]([O-])/C=C/c1ccc2c(c1)OCO2` as the molecule, how does the residual activity read?
**A.** 96%

**Q.** Which residual activity does the source give for `COc1cc(OC)c(/C=C2\C(=O)Nc3ccccc32)c(OC)c1` here?
**A.** 92%

**Q.** For `CC(C)(C)c1cc(C=C(C#N)C#N)cc(Br)c1O`, which residual activity is on record?
**A.** 105%

**Q.** Which residual activity does the source give for `O=C1Nc2ccc3ncsc3c2/C1=C/c1c[nH]cn1` here?
**A.** 68%

**Q.** With `O=c1[nH]c2ccccc2n1C1CCN(Cc2ccc(-c3nc4cc5[nH]cnc5cc4nc3-c3ccccc3)cc2)CC1` as the molecule, how does the residual activity read?
**A.** 97%

**Q.** `CCn1cnc2c(Nc3cccc(Cl)c3)nc(N[C@@H]3CCCC[C@@H]3N)nc21` was tested. Which residual activity did it give?
**A.** 79%

**Q.** With `CC(C)[C@H](CO)Nc1nc(Nc2cccc(Cl)c2)c2ncn(C(C)C)c2n1` as the molecule, how does the residual activity read?
**A.** 97%

**Q.** Which residual activity does the source give for `COC(=O)[C@@]1(O)C[C@H]2O[C@]1(C)n1c3ccccc3c3c4c(c5c6ccccc6n2c5c31)C(=O)NC4` here?
**A.** -1%

**Q.** `CCc1nc(-c2ccc(OC)cc2)[nH]c1-c1ccncc1` was tested. Which residual activity did it give?
**A.** 113%

**Q.** For `COc1cc2ncnc(Nc3ccc(OCc4ccccc4)cc3)c2cc1OC`, which residual activity is on record?
**A.** 104%

**Q.** `O=C1NC(=O)c2c1c1c3ccccc3n3c1c1c2c2ccccc2n1C1CCC3O1` was tested. Which residual activity did it give?
**A.** 92%

**Q.** For `C[S+]([O-])c1ccc(-c2nc(-c3ccc(F)cc3)c(-c3ccncc3)[nH]2)cc1` (stereo unspecified), which residual activity is on record?
**A.** 106%

What follows are molecules tested against T1, Testis-specific serine/threonine-protein kinase 1 (Homo sapiens). Settings: at 10 µM.

**Q.** For `c1cc(-c2cnn3cc(-c4ccc(OCCN5CCCCC5)cc4)cnc23)ccn1`, which residual activity is on record?
**A.** 45%

**Q.** For `O=[N+]([O-])/C=C/c1ccc2c(c1)OCO2`, which residual activity is on record?
**A.** 94%

**Q.** With `COc1cc(OC)c(/C=C2\C(=O)Nc3ccccc32)c(OC)c1` as the molecule, how does the residual activity read?
**A.** 91%

**Q.** `CC(C)(C)c1cc(C=C(C#N)C#N)cc(Br)c1O` was tested. Which residual activity did it give?
**A.** 101%

**Q.** `O=C1Nc2ccc3ncsc3c2/C1=C/c1c[nH]cn1` was tested. Which residual activity did it give?
**A.** 31%

**Q.** Which residual activity does the source give for `O=c1[nH]c2ccccc2n1C1CCN(Cc2ccc(-c3nc4cc5[nH]cnc5cc4nc3-c3ccccc3)cc2)CC1` here?
**A.** 54%

**Q.** `CCn1cnc2c(Nc3cccc(Cl)c3)nc(N[C@@H]3CCCC[C@@H]3N)nc21` was tested. Which residual activity did it give?
**A.** 40%

**Q.** Which residual activity does the source give for `CC(C)[C@H](CO)Nc1nc(Nc2cccc(Cl)c2)c2ncn(C(C)C)c2n1` here?
**A.** 72%

**Q.** `COC(=O)[C@@]1(O)C[C@H]2O[C@]1(C)n1c3ccccc3c3c4c(c5c6ccccc6n2c5c31)C(=O)NC4` was tested. Which residual activity did it give?
**A.** 0%

**Q.** With `COc1cc2ncnc(Nc3ccc(OCc4ccccc4)cc3)c2cc1OC` as the molecule, how does the residual activity read?
**A.** 90%

**Q.** Which residual activity does the source give for `O=C1NC(=O)c2c1c1c3ccccc3n3c1c1c2c2ccccc2n1C1CCC3O1` here?
**A.** 70%

**Q.** For `C[S+]([O-])c1ccc(-c2nc(-c3ccc(F)cc3)c(-c3ccncc3)[nH]2)cc1` (stereo unspecified), which residual activity is on record?
**A.** 94%

What follows are molecules tested against T2, Testis-specific serine/threonine-protein kinase 2 (Homo sapiens) (UniProt Q96PF2). Settings: at 1 µM.
T2 sequence (whole entry): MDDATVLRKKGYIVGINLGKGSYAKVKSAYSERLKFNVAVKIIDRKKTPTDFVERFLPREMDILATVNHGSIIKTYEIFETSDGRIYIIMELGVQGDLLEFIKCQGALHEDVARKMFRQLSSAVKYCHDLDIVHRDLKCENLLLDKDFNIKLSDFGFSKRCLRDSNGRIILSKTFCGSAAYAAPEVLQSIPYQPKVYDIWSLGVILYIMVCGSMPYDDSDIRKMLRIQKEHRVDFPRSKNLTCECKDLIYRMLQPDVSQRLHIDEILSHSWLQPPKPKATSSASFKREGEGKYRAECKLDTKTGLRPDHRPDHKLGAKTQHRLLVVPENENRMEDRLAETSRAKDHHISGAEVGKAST

**Q.** For `O=c1cc(N2CCOCC2)oc2c1ccc1ccccc12`, which residual activity is on record?
**A.** 95%

**Q.** Which residual activity does the source give for `O=[N+]([O-])/C=C/c1ccc2c(c1)OCO2` here?
**A.** 87%

**Q.** How did the residual activity turn out when `O=C(c1cc2cc(O)ccc2[nH]1)c1cc2cc(O)ccc2[nH]1` was run?
**A.** 77%

**Q.** Which residual activity does the source give for `NC(=O)Nc1sc(-c2ccc(F)cc2)cc1C(N)=O` here?
**A.** 88%

**Q.** Which residual activity does the source give for `COc1cc(OC)c(/C=C2\C(=O)Nc3ccccc32)c(OC)c1` here?
**A.** 102%

**Q.** With `Nc1n[nH]c2nc3ccccc3nc12` as the molecule, how does the residual activity read?
**A.** 95%

**Q.** Which residual activity does the source give for `Nc1cccc(-c2cc3c(Oc4cccc(O)c4)ncnc3[nH]2)c1` here?
**A.** 82%

**Q.** Which residual activity does the source give for `CC(C)(C)c1cc(C=C(C#N)C#N)cc(Br)c1O` here?
**A.** 113%

**Q.** How did the residual activity turn out when `O=C1Nc2ccc3ncsc3c2/C1=C/c1c[nH]cn1` was run?
**A.** 89%

**Q.** Which residual activity does the source give for `Cn1cnc2cc3c(Nc4cccc(Br)c4)ncnc3cc21` here?
**A.** 100%

**Q.** With `Cc1cccc(-c2[nH]c(C(C)(C)C)nc2-c2ccc3c(c2)OCO3)n1` as the molecule, how does the residual activity read?
**A.** 93%

**Q.** For `CC(C)n1cnc2/c(=N/c3cccc(Cl)c3)nc(NCCO)[nH]c21`, which residual activity is on record?
**A.** 88%

**Q.** How did the residual activity turn out when `N#C/C(=C(\N)Sc1ccc(N)cc1)c1ccccc1C(F)(F)F` was run?
**A.** 62%

**Q.** How did the residual activity turn out when `Cc1ccc(S(=O)(=O)/C=C/C#N)cc1` was run?
**A.** 92%

**Q.** Which residual activity does the source give for `Ic1cccc(CSc2nnc(-c3ccncc3)o2)c1` here?
**A.** 87%

**Q.** Which residual activity does the source give for `O=c1[nH]c2ccccc2n1C1CCN(Cc2ccc(-c3nc4cc5[nH]cnc5cc4nc3-c3ccccc3)cc2)CC1` here?
**A.** 106%

**Q.** With `CCOc1cc2ncnc(Nc3cccc(Br)c3)c2cc1OCC` as the molecule, how does the residual activity read?
**A.** 82%

**Q.** Which residual activity does the source give for `N#C/C(=C1/Nc2ccccc2S1)c1ccnc(NCCc2cccnc2)n1` here?
**A.** 82%

**Q.** `O=Nc1c(-c2c(O)[nH]c3ccccc23)[nH]c2ccccc12` was tested. Which residual activity did it give?
**A.** 95%

**Q.** For `O=c1c2ccccc2[nH]c(=S)n1CCN1CCC(=C(c2ccc(F)cc2)c2ccc(F)cc2)CC1`, which residual activity is on record?
**A.** 96%

**Q.** How did the residual activity turn out when `CCn1cnc2c(Nc3cccc(Cl)c3)nc(N[C@@H]3CCCC[C@@H]3N)nc21` was run?
**A.** 90%

**Q.** Which residual activity does the source give for `CO[C@H]1[C@@H](OC)C[C@H](C)[C@@H](OC)C2=CC(=O)C=C(NC(=O)/C(C)=C/C=C/[C@H](OC)[C@@H](OC(N)=O)/C(C)=C/[C@@H]1C)C2=O` here?
**A.** 97%

**Q.** Which residual activity does the source give for `CC(=O)c1ccc(N2CCOCC2)cc1O` here?
**A.** 89%

**Q.** How did the residual activity turn out when `CNc1cc2c(Nc3cccc(Br)c3)ncnc2cn1` was run?
**A.** 104%

**Q.** With `N/C(=N\[N+](=O)[O-])N/N=C\c1ccc(-c2cccc([N+](=O)[O-])c2)o1` as the molecule, how does the residual activity read?
**A.** 91%

**Q.** Which residual activity does the source give for `CC(C)[C@H](CO)Nc1nc(Nc2cccc(Cl)c2)c2ncn(C(C)C)c2n1` here?
**A.** 94%

**Q.** `COC(=O)[C@@]1(O)C[C@H]2O[C@]1(C)n1c3ccccc3c3c4c(c5c6ccccc6n2c5c31)C(=O)NC4` was tested. Which residual activity did it give?
**A.** 8%

**Q.** For `COc1cc2ncnc(Nc3ccc(OCc4ccccc4)cc3)c2cc1OC`, which residual activity is on record?
**A.** 107%

**Q.** `O=C1NC(=O)c2c1c1c3ccccc3n3c1c1c2c2ccccc2n1C1CCC3O1` was tested. Which residual activity did it give?
**A.** 82%

**Q.** `Oc1ccc(-c2nc(-c3ccc(F)cc3)c(-c3ccncc3)[nH]2)cc1` was tested. Which residual activity did it give?
**A.** 103%

**Q.** Which residual activity does the source give for `CSc1nc(-c2ccc(F)cc2)c(-c2ccnc(NC(C)c3ccccc3)c2)[nH]1` (stereo unspecified) here?
**A.** 98%

**Q.** How did the residual activity turn out when `N#Cc1cnc2cnc(NCc3cccnc3)cc2c1Nc1ccc(F)c(Cl)c1` was run?
**A.** 14%

**Q.** With `C[S+]([O-])c1ccc(-c2nc(-c3ccc(F)cc3)c(-c3ccncc3)[nH]2)cc1` (stereo unspecified) as the molecule, how does the residual activity read?
**A.** 94%

**Q.** `COc1ccc(OC)c2c(=S)c3ccccc3[nH]c12` was tested. Which residual activity did it give?
**A.** 106%
